# Reference: ChEMBL document CHEMBL3988442, “University of Dundee, Small-Polar-MMV Screening Library” (2021)
# For part of these data: Potency and affinity values are given separately.
# Assays:
# Parameters in all cases: scale not given: direction of the effect not stated beside the values
# [1] = molecular target: Protein translocase subunit SecA (Escherichia coli (strain K12)) (UniProt P10408); experiment: Assay to Identify E. coli SecA ATPase Inhibitors; assay type: functional; conditions: 30 µM
# [2] = molecular target: T1, Ubiquitin-activating enzyme e1, putative (Leishmania donovani (strain BPK282A1)) (UniProt E9BSI1); experiment: Leishmania donovani Ubiquitin Activating Enzyme (LdE1); assay type: functional; conditions: 30 µM
# T1 sequence (whole entry): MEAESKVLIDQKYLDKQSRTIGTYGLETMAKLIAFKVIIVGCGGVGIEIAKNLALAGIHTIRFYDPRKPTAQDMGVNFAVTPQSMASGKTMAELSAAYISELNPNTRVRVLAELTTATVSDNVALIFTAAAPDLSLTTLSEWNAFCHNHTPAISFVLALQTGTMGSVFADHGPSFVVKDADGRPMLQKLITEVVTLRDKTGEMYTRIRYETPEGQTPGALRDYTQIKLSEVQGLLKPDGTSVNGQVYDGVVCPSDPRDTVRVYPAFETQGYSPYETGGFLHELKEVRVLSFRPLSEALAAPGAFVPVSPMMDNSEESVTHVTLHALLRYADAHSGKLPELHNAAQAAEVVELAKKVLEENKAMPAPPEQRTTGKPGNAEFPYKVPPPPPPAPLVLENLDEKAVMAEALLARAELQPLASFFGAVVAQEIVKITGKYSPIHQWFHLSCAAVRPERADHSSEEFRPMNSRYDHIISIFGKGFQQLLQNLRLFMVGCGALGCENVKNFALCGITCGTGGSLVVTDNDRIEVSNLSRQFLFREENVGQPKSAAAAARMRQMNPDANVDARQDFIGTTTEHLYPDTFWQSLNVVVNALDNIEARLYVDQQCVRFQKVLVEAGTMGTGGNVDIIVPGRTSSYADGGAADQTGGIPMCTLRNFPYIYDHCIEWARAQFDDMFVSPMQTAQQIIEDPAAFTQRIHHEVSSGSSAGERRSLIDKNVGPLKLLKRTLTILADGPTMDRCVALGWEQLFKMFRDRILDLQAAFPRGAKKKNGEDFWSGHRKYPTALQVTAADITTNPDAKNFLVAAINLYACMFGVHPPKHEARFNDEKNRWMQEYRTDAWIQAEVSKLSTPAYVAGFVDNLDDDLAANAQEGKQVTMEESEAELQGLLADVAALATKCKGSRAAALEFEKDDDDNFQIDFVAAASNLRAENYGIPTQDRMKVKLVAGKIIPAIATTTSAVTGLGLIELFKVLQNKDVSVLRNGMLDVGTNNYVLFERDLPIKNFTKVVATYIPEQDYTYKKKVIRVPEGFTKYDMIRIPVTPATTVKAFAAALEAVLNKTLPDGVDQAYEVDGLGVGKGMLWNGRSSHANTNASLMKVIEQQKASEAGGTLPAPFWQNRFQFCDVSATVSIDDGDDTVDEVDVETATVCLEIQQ
# [3] = molecular target: T2, Aspartate--tRNA(Asp/Asn) ligase (Mycobacterium tuberculosis (strain ATCC 25618 / H37Rv)) (UniProt P9WFW3); experiment: Assay for Asp RNA synthetase-1 from Mycobacterium tuberculosis; assay type: functional; conditions: 30 µM; also: in the data most compounds retested in dose-response had high values
# T2 sequence (whole entry): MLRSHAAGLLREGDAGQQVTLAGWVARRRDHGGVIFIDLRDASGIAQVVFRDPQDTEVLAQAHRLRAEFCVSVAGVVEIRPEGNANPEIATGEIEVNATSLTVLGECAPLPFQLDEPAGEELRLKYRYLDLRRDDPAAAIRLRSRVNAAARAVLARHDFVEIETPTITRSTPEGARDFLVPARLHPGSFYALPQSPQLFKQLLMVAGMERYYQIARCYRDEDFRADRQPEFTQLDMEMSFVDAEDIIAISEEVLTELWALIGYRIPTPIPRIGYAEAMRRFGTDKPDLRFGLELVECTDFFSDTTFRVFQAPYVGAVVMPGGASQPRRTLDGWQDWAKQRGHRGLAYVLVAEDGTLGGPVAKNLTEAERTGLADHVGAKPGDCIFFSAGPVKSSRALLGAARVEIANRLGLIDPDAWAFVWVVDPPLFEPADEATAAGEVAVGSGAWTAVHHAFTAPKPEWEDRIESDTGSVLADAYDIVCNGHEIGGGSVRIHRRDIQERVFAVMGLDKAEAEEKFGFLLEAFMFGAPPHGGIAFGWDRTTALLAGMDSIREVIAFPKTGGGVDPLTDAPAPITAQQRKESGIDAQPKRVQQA
# [4] = molecular target: AMP-activated protein kinase, AMPK (Homo sapiens) (UniProt P54646+O43741+P54619+Q9UGJ0+Q9Y478+Q13131+Q9UGI9); experiment: AMP-dependent Kinase enzyme assay. An in vitro enzyme assay that detects ADP turnover that is directly proportional to AMPK activity. This uses naive AMPK that is activated during the assay with MK-8722; assay type: functional; conditions: 30 µM
# [5] = molecular target: Sialic acid-binding Ig-like lectin 9 (Homo sapiens) (UniProt Q9Y336); experiment: Hs-Siglec9 ALPHAscreen SOP 20170721; conditions: 10 µM
# Trypanosoma cruzi = experiment: Trypanosoma cruzi phosphomannomutase and mannose-1-phosphate guanylyltransferase assay; assay type: functional; conditions: 10 µM
# [6] = molecular target: T3, Arginase-2, mitochondrial (Homo sapiens) (UniProt P78540); experiment: in vitro enzyme assay to detect the production of urea directly proportional to the activity of Arginase II; assay type: functional; conditions: 33.3 µM; also: in the data most compounds retested in dose-response had high values
# T3 sequence (whole entry): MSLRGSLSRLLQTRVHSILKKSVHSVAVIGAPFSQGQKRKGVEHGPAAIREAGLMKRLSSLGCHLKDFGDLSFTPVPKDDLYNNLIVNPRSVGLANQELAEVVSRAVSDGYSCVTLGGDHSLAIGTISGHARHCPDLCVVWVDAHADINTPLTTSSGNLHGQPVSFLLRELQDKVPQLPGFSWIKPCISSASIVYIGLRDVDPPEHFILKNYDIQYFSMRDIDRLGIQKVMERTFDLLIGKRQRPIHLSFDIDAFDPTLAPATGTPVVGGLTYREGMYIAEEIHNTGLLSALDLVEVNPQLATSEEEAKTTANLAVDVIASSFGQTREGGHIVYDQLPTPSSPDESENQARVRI
# [7] = molecular target: T4, Proteasome subunit beta (Trypanosoma cruzi) (UniProt O96673); experiment: Trypanosoma cruzi proteasome chymotrypsin-like activity (TcProtChymo) assay.; also: in the data most compounds retested in dose-response had high values; assay type: functional; conditions: 9.37 µM
# T4 sequence (whole entry): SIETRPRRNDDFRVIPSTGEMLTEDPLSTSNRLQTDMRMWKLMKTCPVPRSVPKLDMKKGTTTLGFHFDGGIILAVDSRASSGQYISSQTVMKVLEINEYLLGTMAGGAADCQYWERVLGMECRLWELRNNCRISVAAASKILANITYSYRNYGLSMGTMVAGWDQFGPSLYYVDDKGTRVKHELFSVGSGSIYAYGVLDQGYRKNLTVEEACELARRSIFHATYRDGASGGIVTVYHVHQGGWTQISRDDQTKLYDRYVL
# Homo sapiens = species: Homo sapiens; experiment: To identify inhibition of the IFN signalling (Jak-Stat) pathway via expression of an eGFP reporter gene under the control of an IFN-stimulated response element (ISRE) containing MxA promoter.; assay type: functional; conditions: 30 µM
# [8] = molecular target: Shiga toxin 2 (Escherichia coli O157:H7) (UniProt P09385+P09386); experiment: E. coli 0.157:H7 Shiga Toxin SOP - stx2 screening assay; assay type: functional; conditions: 30 µM
# [9] = molecular target: T5, Tyrosyl-tRNA synthetase, putative (Trypanosoma cruzi (strain CL Brener)) (UniProt Q4DSP6); experiment: Trypanosoma cruzi tyrosyl tRNA synthetase (TcYRS) _High Tyrosine SOP; assay type: functional; conditions: 30 µM; also: in the data most compounds retested in dose-response had high values
# T5 sequence (whole entry): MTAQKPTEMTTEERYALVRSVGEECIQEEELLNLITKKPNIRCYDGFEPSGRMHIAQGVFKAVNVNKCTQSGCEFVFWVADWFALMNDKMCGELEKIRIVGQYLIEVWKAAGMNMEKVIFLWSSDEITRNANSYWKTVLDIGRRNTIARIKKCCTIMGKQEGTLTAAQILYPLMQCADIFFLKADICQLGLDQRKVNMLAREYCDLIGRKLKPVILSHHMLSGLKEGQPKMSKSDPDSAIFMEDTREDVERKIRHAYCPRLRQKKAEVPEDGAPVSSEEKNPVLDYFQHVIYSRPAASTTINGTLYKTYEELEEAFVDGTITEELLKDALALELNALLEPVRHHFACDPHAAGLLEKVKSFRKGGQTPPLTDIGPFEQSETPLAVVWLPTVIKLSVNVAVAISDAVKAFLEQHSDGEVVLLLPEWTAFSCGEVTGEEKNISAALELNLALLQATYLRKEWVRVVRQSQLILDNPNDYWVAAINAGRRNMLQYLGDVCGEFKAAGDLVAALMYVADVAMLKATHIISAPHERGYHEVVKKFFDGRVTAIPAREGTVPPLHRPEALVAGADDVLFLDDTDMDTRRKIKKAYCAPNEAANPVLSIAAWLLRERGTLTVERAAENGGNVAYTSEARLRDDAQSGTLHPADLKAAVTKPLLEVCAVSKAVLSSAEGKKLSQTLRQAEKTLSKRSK
# [10] = molecular target: T5, Tyrosyl-tRNA synthetase, putative (Trypanosoma cruzi (strain CL Brener)); experiment: Trypanosoma cruzi tyrosyl tRNA synthetase (TcYRS) SOP; assay type: functional; conditions: 30 µM
# [11] = molecular target: Chromo domain-containing protein 1 (Saccharomyces cerevisiae (strain ATCC 204508 / S288c) (Baker's yeast)) (UniProt P32657); experiment: ScCHD-1 Enzyme Inhibition Assay; assay type: functional; conditions: 30 µM; also: in the data most compounds retested in dose-response had high values
# Chain of Chromo domain-containing protein 1 (Saccharomyces cerevisiae (strain ATCC 204508 / S288c) (Baker's yeast)) (P32657 whole entry, the tested form may be a part): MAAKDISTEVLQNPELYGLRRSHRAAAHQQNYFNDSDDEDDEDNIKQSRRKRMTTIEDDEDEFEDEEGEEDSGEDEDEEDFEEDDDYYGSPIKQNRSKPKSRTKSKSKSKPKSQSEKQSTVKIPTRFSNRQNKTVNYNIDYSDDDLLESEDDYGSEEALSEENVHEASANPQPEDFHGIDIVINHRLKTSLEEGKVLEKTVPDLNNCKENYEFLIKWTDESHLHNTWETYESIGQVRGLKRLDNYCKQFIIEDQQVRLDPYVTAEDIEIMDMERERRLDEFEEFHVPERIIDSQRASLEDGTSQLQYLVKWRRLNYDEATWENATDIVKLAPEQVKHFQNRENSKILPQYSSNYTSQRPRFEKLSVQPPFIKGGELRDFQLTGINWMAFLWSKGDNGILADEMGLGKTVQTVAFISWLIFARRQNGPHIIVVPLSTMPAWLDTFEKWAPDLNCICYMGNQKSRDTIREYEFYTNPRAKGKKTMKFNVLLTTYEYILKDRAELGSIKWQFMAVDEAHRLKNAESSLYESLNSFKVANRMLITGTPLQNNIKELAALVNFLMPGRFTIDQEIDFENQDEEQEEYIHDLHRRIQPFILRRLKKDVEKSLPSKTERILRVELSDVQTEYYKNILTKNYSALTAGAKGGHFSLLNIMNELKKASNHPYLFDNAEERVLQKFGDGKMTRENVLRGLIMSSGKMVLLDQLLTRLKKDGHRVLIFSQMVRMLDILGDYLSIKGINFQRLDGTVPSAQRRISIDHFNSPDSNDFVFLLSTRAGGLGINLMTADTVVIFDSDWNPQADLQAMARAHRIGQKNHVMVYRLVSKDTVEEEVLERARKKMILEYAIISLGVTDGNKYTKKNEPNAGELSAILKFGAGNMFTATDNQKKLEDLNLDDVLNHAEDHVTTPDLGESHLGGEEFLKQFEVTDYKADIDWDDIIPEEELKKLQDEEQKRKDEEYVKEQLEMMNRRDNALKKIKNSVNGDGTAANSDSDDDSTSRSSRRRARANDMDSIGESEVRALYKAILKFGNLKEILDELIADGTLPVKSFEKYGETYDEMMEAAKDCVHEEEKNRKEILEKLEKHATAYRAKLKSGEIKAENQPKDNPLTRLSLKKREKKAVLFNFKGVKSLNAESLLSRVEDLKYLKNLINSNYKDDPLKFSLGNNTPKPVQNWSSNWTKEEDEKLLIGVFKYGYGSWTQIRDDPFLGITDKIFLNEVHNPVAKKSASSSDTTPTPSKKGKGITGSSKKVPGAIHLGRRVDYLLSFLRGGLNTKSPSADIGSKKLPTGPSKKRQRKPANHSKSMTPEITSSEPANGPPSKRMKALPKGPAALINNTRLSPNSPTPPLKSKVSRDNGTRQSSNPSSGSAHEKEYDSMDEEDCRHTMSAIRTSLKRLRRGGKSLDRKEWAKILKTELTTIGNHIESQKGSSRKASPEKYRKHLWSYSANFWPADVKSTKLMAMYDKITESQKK
# Chain of Sialic acid-binding Ig-like lectin 9 (Homo sapiens) (Q9Y336 whole entry): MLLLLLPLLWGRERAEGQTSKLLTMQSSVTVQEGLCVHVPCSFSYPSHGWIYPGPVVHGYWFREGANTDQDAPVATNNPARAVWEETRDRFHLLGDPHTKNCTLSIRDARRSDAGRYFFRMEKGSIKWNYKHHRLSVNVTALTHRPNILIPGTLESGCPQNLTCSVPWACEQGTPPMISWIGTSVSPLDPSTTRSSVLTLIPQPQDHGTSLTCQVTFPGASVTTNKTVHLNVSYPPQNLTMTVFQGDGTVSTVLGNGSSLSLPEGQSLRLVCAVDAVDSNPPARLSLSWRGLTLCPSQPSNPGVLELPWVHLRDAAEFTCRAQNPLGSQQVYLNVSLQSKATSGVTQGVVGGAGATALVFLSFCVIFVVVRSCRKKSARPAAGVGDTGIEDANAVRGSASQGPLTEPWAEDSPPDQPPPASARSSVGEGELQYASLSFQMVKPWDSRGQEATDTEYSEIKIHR
# Chain of Protein translocase subunit SecA (Escherichia coli (strain K12)) (P10408 whole entry): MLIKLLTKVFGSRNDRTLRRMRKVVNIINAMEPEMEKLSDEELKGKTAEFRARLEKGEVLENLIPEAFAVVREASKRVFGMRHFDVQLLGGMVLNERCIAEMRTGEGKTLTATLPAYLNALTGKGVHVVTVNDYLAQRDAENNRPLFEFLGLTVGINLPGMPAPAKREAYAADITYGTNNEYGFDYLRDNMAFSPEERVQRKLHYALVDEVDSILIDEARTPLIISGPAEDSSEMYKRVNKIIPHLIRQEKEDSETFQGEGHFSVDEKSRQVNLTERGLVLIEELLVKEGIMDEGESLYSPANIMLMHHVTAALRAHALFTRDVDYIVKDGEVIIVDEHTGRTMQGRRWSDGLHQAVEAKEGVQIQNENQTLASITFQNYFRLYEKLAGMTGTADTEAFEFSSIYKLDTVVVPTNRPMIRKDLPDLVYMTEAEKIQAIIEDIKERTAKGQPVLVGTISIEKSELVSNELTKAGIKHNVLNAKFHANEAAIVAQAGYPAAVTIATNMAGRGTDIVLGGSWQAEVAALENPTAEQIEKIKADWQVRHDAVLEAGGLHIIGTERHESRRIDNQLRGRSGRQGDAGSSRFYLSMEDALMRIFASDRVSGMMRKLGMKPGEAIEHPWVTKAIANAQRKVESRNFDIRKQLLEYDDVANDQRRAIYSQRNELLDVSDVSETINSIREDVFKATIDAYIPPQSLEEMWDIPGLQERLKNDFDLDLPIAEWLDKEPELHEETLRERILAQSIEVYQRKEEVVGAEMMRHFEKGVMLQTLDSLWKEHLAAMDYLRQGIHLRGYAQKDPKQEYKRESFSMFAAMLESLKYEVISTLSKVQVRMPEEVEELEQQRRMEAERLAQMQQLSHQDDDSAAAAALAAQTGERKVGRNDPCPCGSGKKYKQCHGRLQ
SMILES,Percent Effect [1] [%],Percent Effect [2] [%],Percent Effect [3] [%],Percent Effect [4] [%],Percent Effect [5] [%],Percent Effect (Trypanosoma cruzi) [%],Percent Effect [6] [%],Percent Effect [7] [%],Percent Effect (Homo sapiens) [%],Percent Effect [8] [%],Percent Effect [9] [%],Percent Effect [10] [%],Percent Effect [11] [%]
O=C1CC2(CCN(Cc3ccccn3)C2)CN1c1cncnc1 (configuration not stated),-0.821,0,-1.45,2.73,-3.03,-1.66,0.319,16.1,-0.29,-1.07,2.16,5.13,5.33
c1cncc(OC[C@@H]2CCC[C@@]23CNCCO3)c1,-5.75,8.11,1.15,89.4,-7.32,-6.75,-3.5,13.1,9.54,-12.4,-3.24,0,-2.43
CC(C)CN1CCC2(C1)CN(c1ncccn1)C2,-1.21,13.3,3.02,6.7,-5.1,-3.15,-3.03,10.3,5.15,-15.1,5.32,11.5,-4.75
CC(c1ccc(F)cc1)N1CCN(Cc2ccc(C#N)cc2)CC1 (configuration not stated),-5.23,13.5,-0.88,-5.75,2.94,-4.81,-0.401,7.57,18.8,24.7,4.43,13.6,-5.01
O=C(C1CC1)N1CCC2(CC1)OCCO2,-2.52,7.89,0.21,-0.0617,-9.69,-4.38,2.37,14.1,14.1,-6.13,0,10.4,-6.58
COc1cc(CNCC(O)c2ccc(C)cc2)cc2c1OCCO2 (configuration not stated),-5.58,24.3,-2.36,11,14.6,2.32,-3.88,16.3,8.18,-34.2,6.93,18.3,-6.66
O=C(c1cc(-n2cccc2)ccc1Cl)N1CCC2(CC1)OCCO2,-3.83,7.89,3.38,15.4,-3.27,-0.876,-8.28,15.8,1.48,8.93,2.13,10.4,-2.85
CCN1C[C@H]2[C@@H](C1)N(S(=O)(=O)c1cccnc1)CC[C@H]2OC,-0.0411,5.33,1.49,5.24,-6.52,-5.91,-2.56,4.49,14.5,-25,-3.19,-3.85,-1.11
c1cncc(CO[C@H]2CC[C@H]3[C@@H]2OCCN3C2CCOCC2)c1,1.26,2.74,0.0456,-4.02,5.81,7.14,-0.399,4.37,-1.77,-20.6,3.12,8.64,1.15
